In all, about 340,000 compounds went through this assay and about 330 (0.097%) were called active.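 The calls were made as follows: active = mean replicate inhibition of at least 30% and at least 1% of replicates passing that level; inconclusive = only one of the two criteria is met; inactive = neither criterion is met.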 For the sample, actives were picked, then their nearest neighbours and some compounds at random.
Each molecule was assayed on Voltage-dependent L-type calcium channel subunit alpha-1D (CaV1.3) ICDI/IQ interaction (assay: Primary screen for inhibitors of IQ motif and Ca2+-dependent inactivation inhibitor domain binding in CACNA1D, Förster resonance energy transfer in living cells, single-concentration test (AID 743397;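 also: 0% = median of the neutral control wells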)). Conditions: HEK cells, CFP/YFP FRET ICDI-IQ, plate reader, 10 min; at 12.3 µM; hits give high values; percent FRET-ratio fall versus neutral wells.

inhibition, inactive:
Clc1cccc2c1C1CC2CCN1Cc1ccccc1 (stereo unspecified) -3.78%
COc1ccc(CCn2c(=N)c(C(=O)NCC3CCCO3)cc3c(=O)n4cccc(C)c4nc32)cc1OC (stereo unspecified) -7.32%
Brc1ccc(COCCc2cn(Cc3ccccc3)c3ccccc23)cc1 -2.59%
Cc1cc2c(nc1C)CCCN2C -4.25%
CC(=O)C1=C(C)N(Cc2ccccc2)C(=S)NC1c1cccc(Br)c1 (stereo unspecified) -5.09%
CC(=O)Nc1cccc(-c2cc(NC=O)c3ncc(-c4ccc(F)c(Cl)c4)n3c2)c1 -10.8%
COc1ccc(-c2ccc3c(n2)CCCN3S(=O)(=O)c2ccc(C)cc2)cc1 -4.73%
CCCN(CCC)CCNC(=O)c1cc2c(C)nc3ccccc3c2o1 -3.91%
N#Cc1c(N)sc2c1CCN(C(=O)OCc1ccccc1)C2 -7.05%
Nc1nc2c(ncn2[C@@H]2O[C@H](C(=O)N[C@@H](Cc3ccccc3)C(=O)NCc3ccccc3)[C@@H](O)[C@H]2O)c(=O)[nH]1 -5.12%
NC(=O)c1ncn([C@@H]2O[C@H](C(=O)O)[C@@H](O)[C@H]2O)n1 -4.52%
CC1CCN(C(=O)c2ncn3c2C(=O)N[C@@H](C)C3)CC1 -3.16%
C[C@H]1[C@H](c2ccccc2)Oc2cc(Br)ccc2S(=O)(=O)N1Cc1cccc(F)c1 -4.74%
COCCCn1c(C(=O)NC2CCCCC2)cc2c(=O)n3cccc(C)c3nc21 -7.34%
CC(C)[C@H]1COCCS(=O)(=O)N1Cc1ccccc1-c1cccc2c1sc1ccccc12 -4.21%
CC(=O)N1C[C@@H](CO)[C@@H](N(C)C(=O)C(C)(C)C)C[C@H]1c1ccccc1Br -3.95%
CCCCc1c(-c2ccc(Cl)cc2)ncn1CCc1ccccc1OC -10.1%
Oc1cccc2cc(-c3ccncc3)cnc12 -5%
COC(=O)C1=C(C)N(Cc2ccccc2C(F)(F)F)C(=NCc2ccc(OC)cc2)NC1c1cccc(C(F)(F)F)c1 (stereo unspecified) -9.27%
Fc1ccc(-c2ccc(NCCN3CCOCC3)nn2)cc1 -2.08%
COC(=O)N1Cc2ccnnc2CC1c1ccccc1Br (stereo unspecified) -4.44%
Nc1ncnc2c1ncn2[C@@H]1O[C@H](C(=O)N[C@@H](CCc2ccccc2)C(=O)N2CCCN(Cc3cccs3)CC2)[C@@H](O)[C@H]1O -9.97%
COC(=O)[C@@]12C[C@@H](CC(=O)NCCCCc3ccccc3)C(=O)N(Cc3ccccc3)C1=CCC(C)(C)C2 -17%
COc1cccc(CC(=O)N2CCN(C(=O)C(=O)c3cccc(C(F)(F)F)c3)CC2)c1 -9.3%
O=S1(=O)c2ccc(Br)cc2-n2nncc2CN1Cc1cccc(Cl)c1 -9.71%
COc1ccc(C2CC(c3cccs3)=NN2C(=O)CSc2nnc(N)s2)cc1OC (stereo unspecified) -6.31%
Cc1ccccc1C(=O)N[C@H](C(=O)N1CCC[C@H]1C(=O)NCc1ccccc1)C(C)C -3.3%
COC(=O)C1=C(C)N(Cc2cccc(C(F)(F)F)c2)C(=NCc2ccccc2)NC1c1ccc(Cl)cc1 (stereo unspecified) -3.3%
COc1cccc(CNC(=O)[C@H]2CCCN2C(=O)[C@H]2CCCN2C(=O)c2ccc(F)cc2)c1 -5.95%
COC(=O)[C@@]12C[C@@H](CC(=O)N3CCC(c4ccccc4)CC3)C(=O)N(Cc3ccccc3)C1=CCC(C)(C)C2 -9.64%
C#CCN([C@@H](C)C(=O)OCC)S(=O)(=O)c1ccc(Br)cc1F -4.44%
COc1cccc(NC(=O)N(C)C[C@@H]2OCc3cn(nn3)CCCC(=O)N([C@@H](C)CO)C[C@H]2C)c1 -4.88%
Cc1cc(NC(C)C)n2c(nc3ccccc32)c1C#N -0.654%
C[C@H]1CN([C@@H](C)CO)C(=O)CCCn2nncc2CO[C@@H]1CN(C)C(=O)Nc1ccc(N2CCN(C)CC2)cc1 -5.58%
CC(C)C[C@H](NC(=O)CC1CCCC1)C(=O)N1CCC[C@H]1C(=O)NCc1ccccc1 -8.63%
COC(=O)C1=C(C)N(Cc2ccc(F)cc2)C(=S)NC1c1cccc(Cl)c1 (stereo unspecified) -2.29%
COC(=O)[C@]12C[C@H](CC(=O)NCc3ccc(C)o3)C(=O)N(CCC3=CCCCC3)C1=C[C@H](C(C)(C)C)O[C@@H]2C -11.3%
COC(=O)[C@]12C[C@H](CC(=O)NCCC(C)C)C(=O)N(CCc3ccc(OC)c(OC)c3)C1=C[C@H](C(C)(C)C)O[C@@H]2C -8.8%
COc1ccc(C2C(C#N)=C(N)N(c3ncn[nH]3)C3=C2C(=O)CCC3)cc1 (stereo unspecified) -4.27%
C[C@@H]1ON(C)[C@H]2C[C@H]3c4cc(N5CCOCC5)ccc4CCN3C[C@@H]12 -4.48%
CC1CCN(CCCn2c(SCC(=O)NC3CCCC3)nc3ccccc3c2=O)CC1 -1.93%
O=C(Nc1ccc(C(F)(F)F)cc1)c1cccc(-n2cnnn2)c1 -5.18%
COC(=O)[C@]12C[C@H](CC(=O)NCc3ccccc3)C(=O)N(CCC3=CCCCC3)C1=C[C@H](C(C)(C)C)O[C@@H]2C -8.62%
O=S(=O)(c1cccs1)N1CCCc2nc(-c3ccc(Br)cc3)ccc21 -8.65%
CCS(=O)(=O)c1ccc(O)c(NC(=O)COc2ccc(Cl)cc2)c1 -1.51%
CCCCc1c(-c2ccc(Br)cc2)ncn1CCc1ccccc1OC -9.97%

inhibition, active:
CCOCCCNc1c(CC)c(C)c(C#N)c2nc3ccccc3n12 61%
c1ccc2cc3c(NCCN4CCOCC4)ccnc3cc2c1 147%
CC(=O)NC(=S)NNC(=O)c1ccc(Br)cc1 74.6%
CCc1cccc(OC2OC(CO)C(O)C(O)C2NC(C)=O)c1 (stereo unspecified) 107%
COc1ccc(C2CC(c3cccs3)=NN2c2nc(C)c(C(C)=O)s2)cc1OC (stereo unspecified) 168%

Source: PubChem BioAssay AID743397 (Broad Institute, 2014)
